LmPK inh = inhibitors of Leishmania mexicana pyruvate kinase | Q27686 | purified LmPK, Kinase-Glo ATP luminescence, 1 h | Potency, µM (highest dose often 57.5 µM), most hits filed as inhibitors | 290,000 compounds, 0.37% hits
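Pyruvate kinase activity monitored as ATP production (luciferase luminescence). Conditions: 0.1 nM enzyme, 0.5 mM PEP, 0.1 mM ADP, 1 h, RT; normalized against uninhibited and no-enzyme wells.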
FBPA Giardia inh = Giardia lamblia aldolase inhibition; 290,000 compounds, 0.71% hits; purified Giardia FBPA; A8B2U2; Potency, µM (doses to about 59.6 µM), actives largely listed as inhibitors; also: nearly all actives have a fitted effect of over 55% in size
Target sequence (A8B2U2 whole entry, looked up): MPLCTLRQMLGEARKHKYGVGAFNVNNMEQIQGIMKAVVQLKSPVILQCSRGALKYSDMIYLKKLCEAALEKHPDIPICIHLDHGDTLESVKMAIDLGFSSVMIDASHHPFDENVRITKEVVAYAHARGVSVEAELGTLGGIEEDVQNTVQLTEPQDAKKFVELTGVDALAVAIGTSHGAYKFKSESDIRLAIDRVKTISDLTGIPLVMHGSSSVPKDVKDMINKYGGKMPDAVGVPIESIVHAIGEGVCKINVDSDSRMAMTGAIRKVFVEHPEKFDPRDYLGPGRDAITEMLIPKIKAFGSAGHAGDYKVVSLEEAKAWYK
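40 nM FBPA preincubated 10 min at RT with compound (up to 57.5 uM final), then substrate plus GAPDH/TPI/NAD/arsenate coupling and diaphorase/resazurin added. Fluorescence read after 20 min at RT, 525/598 nm.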
Tb PYK inh = blocks Trypanosoma brucei pyruvate kinase; Q57TT1; TbPYK enzyme, Kinase-Glo Plus ATP luminescence, 45 min; Potency, µM (titrated, usually from 76.8 µM), usual class: inhibitors; 410,000 compounds, 0.12% hits; also: nearly all actives have a fitted effect of over 50% in size
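Luminescence from Kinase-Glo Plus, added after a 45-minute room-temperature reaction, served as the end-point read-out. The enzyme and substrate were preincubated with compound before ADP (130 uM final) initiated turnover. Concentration-effect curves came from normalized qHTS data.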
Sm TGR inh = inhibitors of Schistosoma mansoni thioredoxin glutathione reductase | Q962Y6 | 360,000 compounds, 3% hits | purified TGR, DTNB reduction, TNB absorbance 405 nm | Potency, µM (doses to about 114 µM), most hits filed as inhibitors; also: nearly all actives have a fitted effect of over 60% in size
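Kinetic colorimetric format: TGR-catalysed, NADPH-driven DTNB reduction monitored via TNB absorbance. Enzyme dispensed at 20 nM; compound exposure 15 min at room temperature before reaction start.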
Cycloheximide cs = counter-screen for Shiga toxin inhibitors: cycloheximide protein synthesis inhibition | cell reporter, cycloheximide protein synthesis inhibition counterscreen | max response, % | 300,000 compounds, 12% hits | AID 2314; in the data active = max response mostly above about 13%, no sharp cut-off; inactive = mostly below about 14%; also: read at 38.3 µM for the half of the compounds with a filed dose
Shiga inhibitor = Shiga toxin inhibition | 290,000 compounds, 9.2% hits | Vero cells, Shiga toxin protein synthesis inhibition reporter | inhibition, % at 38.7 µM; in the data active = inhibition mostly above about 28%, no sharp cut-off; inactive = mostly below about 43%
A number is an active result; . = inactive; ? = inconclusive; / = no result shown; + = active, no number; [ ] = remark or other dose. Shown is part of a subset that was picked to be rich in hits. Unless noted, calls follow the shape of the dose curve; as a rule, active = well fitted curve in the direction sought with a large enough effect; inconclusive = small, poorly fitted or top-dose-only effect, or another doubt; inactive = no such curve, though single readings can be large; an effect the other way counts as inactive or inconclusive.

SMILES	LmPK inh	FBPA Giardia inh	Tb PYK inh	Sm TGR inh	Cycloheximide cs	Shiga inhibitor
COc1ccc(CSCCc2n[nH]c(=S)n2-c2ccccc2)cc1	.	.	3.16µM	.	.	.
C/C=C1\COC(C(=O)NCc2cccc(OC)c2OC)(C(F)(F)F)C=C1C=C(C)C (centres undefined)	/	.	/	/	.	.
O=C(CC(=O)c1cc(Cl)ccc1O)c1ccccc1	.	.	.	.	55.0	74.0
CCOc1ccccc1-c1nnc2n1N=C(c1ccc(OC)c(OC)c1)CS2	/	.	/	/	.	.
Cc1cccc(C(=O)CC(=O)c2cc(Cl)ccc2O)c1	.	.	.	.	27.4	49.9
NS(=O)(=O)c1cc(C(=O)Nc2ccc3c(c2)OCCCO3)ccc1Cl	.	.	.	.	19	58
CCN(CC)c1ccc(N=Cc2cc(Br)ccc2O)cc1	?	?	.	?	.	.
CCc1ccc(NC(=O)c2ccc3c(c2)N(Cc2ccc(C)cc2)CCS3)cc1	/	/	.	.	/	/
COc1ccc(OCc2cc(C(=O)N[C@H]3CCCCNC3=O)no2)c(Cl)c1	.	/	.	.	49	58
Cc1oc(-c2ccc(-c3ccccc3)cc2)nc1CN1CCN(CC(=O)N(C)C)CC1	.	.	.	.	52.0	108.2
Cc1ccccc1Nc1c(-c2ccc(N3CCOCC3)cc2)nc2ccc(Cl)cn12	/	/	.	.	/	/
O=C(Nc1cccc(F)c1)c1ccc(-c2ccccc2)s1	/	/	.	.	/	/
Cc1nc2ccc(NC(=O)c3ccc(Cl)nc3)cc2s1	.	.	.	.	18.4	.
COc1ccc(CN2CCN(c3ccc(F)cc3)CC2)c(OC)c1OC	.	.	.	.	.	.
CCN1CCN(c2ccc(NC(=O)c3ccc(Br)o3)cc2)CC1	.	.	.	.	42.8	111.0
COc1ccc(Cl)cc1Nc1cc(C)nc2nc(-c3ccccc3C)nn12	/	/	.	.	/	/
COc1ccc(CC(=O)Nc2cc(-c3nc4cccnc4s3)ccc2C)cc1	/	/	.	.	/	/
CSc1ccc(C(=O)/C=C/c2ccc(N)cc2)cc1	?	.	.	.	54.6	76.8
CNC(=O)Oc1ccc2c(c1)[C@]1(C)CCN(C)C1N2C (some centres undefined)	/	/	.	.	/	/
CN(C)CCN(Cc1ccco1)C(=O)c1cc2c(s1)-c1ccccc1OC2	/	/	.	.	/	/
O=C(NCc1ccc2c(c1)OCO2)c1cc(COc2c(F)cccc2F)on1	.	.	.	.	37	.
O=C(Nc1ccccc1-c1nc2ccccc2s1)c1ccc(Br)o1	.	.	.	.	.	.
O=S(=O)(c1ccccc1)N(CC1CO1)c1cccc2ccccc12 (centres undefined)	.	.	.	.	.	.
Nc1nc(OCC(F)(F)F)cc(Oc2ccccc2F)n1	.	.	.	.	22	80
CC(=O)C1=C(O)C(=O)N(CCc2c[nH]c3ccccc23)C1c1ccco1 (centres undefined)	.	.	.	39.8µM	.	.
SMILES	LmPK inh	FBPA Giardia inh	Tb PYK inh	Sm TGR inh	Cycloheximide cs	Shiga inhibitor
COc1cccc(C(=O)/C=C/c2ccc(SC)cc2)c1	?	.	.	.	49.1	79.9
CC(C)(CCC(=S)N1CCOCC1)C1CCCCC1	.	.	.	.	25.5	.
CCOc1ccc(NC(=O)Cn2c(=O)cc(C)c3c(C)nn(-c4cccc(Cl)c4C)c32)cc1	/	/	.	.	/	/
O=C(c1cc[n+]([O-])cc1)N1CCCC(N2CCN(c3cccc(C(F)(F)F)c3)CC2)C1 (centres undefined)	.	/	.	.	.	.
CCN1CCc2c(sc(-n3cccc3)c2C(C)NC(=O)Nc2cc(Cl)c(OC)cc2OC)C1 (centres undefined)	/	/	.	.	/	/
Cc1csc(NC(=O)c2nn(C)c(C)c2[N+](=O)[O-])n1	.	.	.	.	25	52
COc1ccc(Cl)c2c1[nH]c1nc(SCc3ccccn3)nnc12	.	.	.	.	41	89
CC1CCC(NC(=O)c2cc3c(=O)n(C)c4ccccc4c3n2C)CC1 (centres undefined)	.	.	.	.	17.9	.
CCC1CCCCN1Cc1ccc(CNS(=O)(=O)c2ccc3c(c2)oc(=O)n3C)o1 (centres undefined)	.	.	.	79.4µM	.	.
C=CCn1c(COc2cccc3cccnc23)nnc1SCC(=O)O	.	?	.	.	.	.
c1ccc2cc(C3N4CCCN34)ccc2c1 (centres undefined)	.	.	.	.	24	.
CCN(c1ccc(C)cc1)S(=O)(=O)c1nnc(NC(=O)c2ccco2)s1	.	.	.	22.4µM	.	.
Cc1ccc(C(=O)COc2cc(C)nc3nncn23)cc1	.	.	.	.	.	.
O=C(Nc1cc(Cl)cc(Cl)c1)c1cnn2cccnc12	.	.	.	.	.	.
COc1cccc(-c2nn(C)c3sc(C(=O)NCc4ccc(C)o4)cc23)c1	.	.	.	8.91µM	23.3	.
COc1ccc(OCc2n[nH]c(=S)n2Cc2ccco2)cc1	.	.	2.82µM	.	.	.
Cc1nc([N+](=O)[O-])c(Br)n1CC(=O)c1ccc(Cl)cc1	.	.	.	7.08µM	.	.
CC(C)/C(C=O)=C(/NC1CCCCC1)c1ccccc1	/	/	.	/	/	/
O=C1c2sc3nc4n(c(=O)c3c2CCC1Br)CCCCC4 (centres undefined)	28µM	20µM	?	?	31	53
COc1ccc(Nc2nc(N)c3ccccc3n2)c(OC)c1	.	?	.	.	34.1	45.3
CC(C)c1ccc(NC(=O)C2CCN(S(=O)(=O)c3cccc4nonc34)CC2)cc1	/	/	.	.	/	/
N=C1/C(=C\c2ccc(OC(=O)c3ccc(F)cc3)cc2)C(=O)N=C2SC(N3CCCC3)=NN12	.	.	.	.	.	.
FC(F)(F)c1nnc2c(Sc3ccccn3)nc3ccccc3n12	.	.	.	25.1µM	22.5	111.1
CC1=C(C(=O)Nc2ccccc2)C(c2ccncc2)n2nc(SCc3ccccc3Cl)nc2N1 (centres undefined)	/	/	.	.	/	/
Cn1c(=O)c2[nH]c(C(O)c3ccc(Cl)cc3)nc2n(C)c1=O (centres undefined)	/	/	.	/	/	/
Cn1ccnc1C(O)c1cc(C(C)(C)C)c(O)c(C(C)(C)C)c1 (centres undefined)	.	.	?	18µM	.	.
COC(=O)C(Cc1ccc(O)cc1)N1Cc2ccccc2C1=O (centres undefined)	.	.	.	.	41	42
C/C(Cn1nnc2ccccc21)=N\NC(=O)c1cccc(Br)c1	.	.	.	.	24.2	+
CCn1c(COc2ccccc2OC)nc2ccccc21	.	.	.	.	13	.
